Test in all cases: glycan array binding signal (z-score within array); higher = stronger binding
Conditions in all cases: glycan notation: IUPAC condensed, linker removed

Assay [1] has as its target GalNAc(b1-4)GlcNAc. An outline of the steps:
(§1)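 Glycan array data came from 3228 arrays in the Consortium for Functional Glycomics database, and only arrays with an available protein sequence were kept. Glycan names were put into IUPAC-condensed notation, and columns mapping to the same glycan were averaged. The binding signal is a within-array Z-score, averaged across arrays of one protein sequence run at different concentrations or buffers and across linkers. A negative Z-score can be read as non-binding.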

The target of assay [2] is GalNAc(b1-4)GlcNAc(b1-2)Man. An outline of the steps:
as §1

Assay [3] deals with GalNAc(b1-4)GlcNAc(b1-3)GalNAc(b1-4)GlcNAc. An outline of the steps: as §1
Assay [4] deals with Glc(b1-4)Glc. In outline:
as §1

The target in assay [5] is GlcNAc(a1-4)Gal(b1-4)GlcNAc. An outline of the steps:
as §1

For assay [6], the target named is GlcNAc(a1-4)Gal(b1-4)GlcNAc(b1-3)Gal(b1-4)Glc. An outline of the steps:
as §1

The target of assay [7] is GlcNAc(a1-4)Gal(b1-4)GlcNAc(b1-3)Gal(b1-4)GlcNAc(b1-3)Gal(b1-4)GlcNAc. An outline of the steps: as §1
Assay [8] concerns the target GlcNAc(b1-3)Gal(b1-4)GlcNAc(b1-2)Man(a1-3)[GlcNAc(b1-3)Gal(b1-4)GlcNAc(b1-2)Man(a1-6)]Man(b1-4)GlcNAc(b1-4)[Fuc(a1-6)]GlcNAc. An outline of the steps:
as §1

Assay [9] has as its target GlcNAc(b1-3)Gal(b1-4)GlcNAc(b1-3)Gal(b1-4)GlcNAc. In outline: as §1
Assay [10] deals with GlcNAc(b1-3)Gal(b1-4)GlcNAc(b1-3)GalNAc. An outline of the steps: as §1
The target of assay [11] is GlcNAc(b1-4)GlcNAc(b1-4)GlcNAc. In outline:
as §1

The target in assay [12] is GlcNAc(b1-4)GlcNAc(b1-4)GlcNAc(b1-4)GlcNAc(b1-4)GlcNAc. In outline: as §1
Assay [13] has as its target GlcNAc(b1-4)GlcNAc(b1-4)GlcNAc(b1-4)GlcNAc(b1-4)GlcNAc(b1-4)GlcNAc. In outline:
as §1

For assay [14], the target named is Neu5Ac(a2-3)Gal(b1-4)GlcNAc(b1-2)Man. An outline of the steps: as §1
Assay [15] concerns the target Neu5Ac(a2-3)Gal(b1-4)GlcNAc(b1-3)Gal(b1-4)GlcNAc(b1-3)GalNAc. In outline:
as §1

The target of assay [16] is Neu5Ac(a2-3)Gal(b1-4)GlcNAc(b1-3)Gal(b1-4)GlcNAc(b1-3)[Neu5Ac(a2-3)Gal(b1-4)GlcNAc(b1-3)Gal(b1-4)GlcNAc(b1-6)]GalNAc. In outline: as §1
The target in assay [17] is Neu5Ac(a2-6)Gal(b1-4)GlcNAc(b1-2)[Neu5Ac(a2-6)Gal(b1-4)GlcNAc(b1-4)]Man(a1-3)[GlcNAc(b1-4)][Neu5Ac(a2-6)Gal(b1-4)GlcNAc(b1-2)[Neu5Ac(a2-6)Gal(b1-4)GlcNAc(b1-6)]Man(a1-6)]Man(b1-4)GlcNAc(b1-4)GlcNAc. An outline of the steps:
as §1

Assay [18] has as its target Neu5Ac(a2-6)Gal(b1-4)GlcNAc(b1-3)Gal(b1-4)GlcNAc(b1-6)[Gal(b1-3)]GalNAc. An outline of the steps: as §1
Assay [19] has as its target Neu5Ac(a2-6)Gal(b1-4)GlcNAc(b1-6)GalNAc. In outline:
as §1

Assay [20] concerns the target Neu5Ac(a2-6)Gal(b1-4)GlcNAc6S. An outline of the steps:
as §1

Assay [21] has as its target Neu5Ac(a2-6)GlcNAc(b1-4)GlcNAc(b1-4)GlcNAc. An outline of the steps: as §1
Assay [22] has as its target Neu5Ac(a2-8)Neu5Ac(a2-8)Neu5Ac(a2-3)Gal(b1-4)Glc. An outline of the steps:
as §1

The target of assay [23] is Neu5Gc(a2-6)GalNAc. An outline of the steps: as §1

About 410 targets per protein were measured; listed, in parts, are those with the strongest signals and a random draw of the rest.

B1: WGA (Triticum vulgare) (protein)
chain: QRCGEQGSNMECPNNLCCSQYGYCGMGGDYCGKGCQNGACWTSKRCGSQAGGATCPNNHCCSQYGHCGFGAEYCGAGCQGGPCRADIKCGSQSGGKLCPNNLCCSQWGFCGLGSEFCGGGCQSGACSTDKPCGKDAGGRVCTNNYCCSKWGSCGIGPGYCGAGCQSGGCDAVFAGAITANSTLLAE
B1: the “glycan array binding signal (z-score)” value in [1] was 2.78; in assay [2] it was 2.71; in assay [3], 2.8; in assay [4], -0.351; in assay [5], 2.77; in [6] it was 2.56. Besides, the “glycan array binding signal (z-score)” value is 3.16 in [7]; 1.15 in assay [8]; 1.71 in [9]; -0.359 in assay [10]; 3.8 in [11]; 5.62 in assay [12]. For the same molecule, the “glycan array binding signal (z-score)” value in assay [13] is 5.15; in assay [14], -0.304; in [15], -0.353; in assay [16] it was -0.001; in assay [17], -0.366; in [18], -0.248. The “glycan array binding signal (z-score)” value in [19] was -0.307; in [20], -0.359; in assay [21] it was 3.14; in assay [22] it was -0.35; in assay [23], -0.324.
